Results: PubChem BioAssay (NCATS)
Records with an inconclusive call do not appear. The source made the active and inactive calls. The call rests on the fitted dose curve; in most records, active means well fitted inhibition curve with a large enough effect; inconclusive means small, poorly fitted or top-dose-only effect; inactive means flat fitted curve, though single readings scatter.

Key:
Test in all cases: qHTS profiling for inhibitors of Plasmodium falciparum proliferation (AID 504749); further: nearly all actives have a fitted effect of over 60% in size
Settings in all cases: P. falciparum in erythrocytes, SYBR Green DNA, 72 h; series mostly up to 28.7 µM
CP237 = tested on: CP237
Outline: (§1)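 Readout was DNA-dye fluorescence from lysed cultures, ex 485/em 535 nm. Parasitized red cells had grown 72 h with compound; data scaled between 0.29 uM artemisinin and DMSO wells and corrected using vehicle-only plates.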

CP238 = tested on: CP238
Outline: as §1

CP247 = tested on: CP247
Outline: as §1

CP250 = tested on: CP250
Outline: as §1

CP252 = tested on: CP252
Outline: as §1

CP256 = tested on: CP256
Outline: as §1

CP260 = tested on: CP260
Outline: as §1

CP262 = tested on: CP262
Outline: as §1

CP265 = tested on: CP265
Outline: as §1

CP266 = tested on: CP266
Outline: as §1

CP268 = tested on: CP268
Outline: as §1

CP269 = tested on: CP269
Outline: as §1

CP286 = tested on: CP286
Outline: as §1

CP291 = tested on: CP291
Outline: as §1

CP305 = tested on: CP305
Outline: as §1

CP315 = tested on: CP315
Outline: as §1

CP325 = tested on: CP325
Outline: as §1

CP329 = tested on: CP329
Outline: as §1

CP335 = tested on: CP335
Outline: as §1

CP297 = tested on: CP297
Outline: as §1

Measured: Potency
Potency means the concentration at half of the fitted maximal effect.

OC[C@H]1O[C@@H]2O[C@H]3[C@H](O)[C@@H](O)[C@@H](O[C@H]4[C@H](O)[C@@H](O)[C@@H](O[C@H]5[C@H](O)[C@@H](O)[C@@H](O[C@H]6[C@H](O)[C@@H](O)[C@@H](O[C@H]7[C@H](O)[C@@H](O)[C@@H](O[C@H]8[C@H](O)[C@@H](O)[C@@H](O[C@H]1[C@H](O)[C@H]2O)O[C@@H]8CO)O[C@@H]7CO)O[C@@H]6CO)O[C@@H]5CO)O[C@@H]4CO)O[C@@H]3CO
inactive: CP237 | CP238 | CP247 | CP250 | CP252 | CP256 | CP260 | CP262 | CP265 | CP266 | CP268 | CP269 | CP286 | CP291 | CP305 | CP315 | CP325 | CP329 | CP335

COc1cc(C(=S)N2CCOCC2)ccc1O
inactive: CP237 | CP238 | CP247 | CP250 | CP252 | CP256 | CP260 | CP262 | CP265 | CP268 | CP269 | CP286 | CP291 | CP297 | CP305 | CP315 | CP325 | CP329 | CP335

O=C(Nc1cccc(C2=NCCN2)c1)Nc1cccc(C2=NCCN2)c1
active: CP237 6.31 µM | CP238 6.31 µM | CP247 2.82 µM | CP250 3.55 µM | CP252 3.16 µM | CP256 0.708 µM | CP260 2.51 µM | CP262 4.78 µM | CP268 15.1 µM | CP269 12 µM | CP286 2 µM | CP291 15.1 µM | CP297 13.5 µM | CP305 7.57 µM | CP315 16.9 µM | CP329 13.5 µM | CP335 12 µM

O=C(Nc1ncc([N+](=O)[O-])s1)c1cccs1
inactive: CP237 | CP238 | CP247 | CP250 | CP252 | CP256 | CP260 | CP262 | CP265 | CP268 | CP269 | CP286 | CP291 | CP297 | CP305 | CP315 | CP325 | CP329 | CP335

CC(=O)N[C@@H](CCC(=O)O)C(=O)O
inactive: CP237 | CP238 | CP247 | CP250 | CP252 | CP256 | CP260 | CP262 | CP265 | CP266 | CP268 | CP269 | CP286 | CP297 | CP305 | CP315 | CP325 | CP329 | CP335

C#C[C@]1(O)CC[C@H]2[C@@H]3CCC4=Cc5oncc5C[C@]4(C)[C@H]3CC[C@@]21C
inactive: CP237 | CP238 | CP247 | CP250 | CP252 | CP256 | CP260 | CP262 | CP265 | CP266 | CP268 | CP269 | CP286 | CP291 | CP305 | CP315 | CP325 | CP329 | CP335

Cc1ncc(CO)c(C=O)c1O
inactive: CP237 | CP238 | CP247 | CP250 | CP252 | CP256 | CP260 | CP265 | CP286 | CP335

CCOc1ccccc1C(N)=O
inactive: CP237 | CP238 | CP247 | CP250 | CP252 | CP256 | CP260 | CP262 | CP265 | CP266 | CP268 | CP269 | CP286 | CP297 | CP305 | CP315 | CP325 | CP329 | CP335

CCCc1ncc(C[n+]2ccccc2C)c(N)n1
inactive: CP237 | CP238 | CP247 | CP250 | CP252 | CP256 | CP260 | CP265 | CP266 | CP268 | CP269 | CP286 | CP291 | CP297 | CP305 | CP315 | CP325 | CP329

CC(=O)NCCCCCC(=O)O
inactive: CP237 | CP238 | CP247 | CP252 | CP256 | CP260 | CP262 | CP265 | CP266 | CP268 | CP269 | CP286 | CP291 | CP297 | CP305 | CP315 | CP325 | CP329 | CP335
